We go through 36 molecules from ChEMBL document CHEMBL3433997, “St. Jude Leishmania screening dataset” (2016).

Common to all, as to assay type: functional
In assay [1] the target is Solute carrier family 2, facilitated glucose transporter member 1 (Homo sapiens) (UniProt P11166). Put plainly: ST_JUDE_LEISH: Cytotoxicity at 2uM final concentration against transgenic Leishmania Mexicana promastigotes LmGLUT1 that are glucose transport deficient and complemented with the human glucose transporter GLUT1. Activity is measured by DNA content using SYBR green in vitro.

Assay [2] addresses Hexose transporter 1 (Plasmodium falciparum) (UniProt O97467). Put plainly: ST_JUDE_LEISH: Cytotoxicity at 2uM final concentration against transgenic Leishmania Mexicana promastigotes LmPfHT that are glucose transport deficient and complemented with the Plasmodium falciparum hexose transporter. Activity is measured by DNA content using SYBR green in vitro.
The target in assay [3] is Glucose transporter (Leishmania mexicana) (UniProt O61059). Put plainly: ST_JUDE_LEISH: Cytotoxicity at 2uM final concentration against transgenic Leishmania Mexicana promastigotes LmGT2 that are glucose transport deficient and complemented with the L. Mexicana glucose transporter 2. Activity is measured by DNA content using SYBR green in vitro.

“And” between values parts separate entries of the source, which are not always exact repeats. Equal values may be shown once.

Chain of Solute carrier family 2, facilitated glucose transporter member 1 (Homo sapiens) (P11166 whole entry): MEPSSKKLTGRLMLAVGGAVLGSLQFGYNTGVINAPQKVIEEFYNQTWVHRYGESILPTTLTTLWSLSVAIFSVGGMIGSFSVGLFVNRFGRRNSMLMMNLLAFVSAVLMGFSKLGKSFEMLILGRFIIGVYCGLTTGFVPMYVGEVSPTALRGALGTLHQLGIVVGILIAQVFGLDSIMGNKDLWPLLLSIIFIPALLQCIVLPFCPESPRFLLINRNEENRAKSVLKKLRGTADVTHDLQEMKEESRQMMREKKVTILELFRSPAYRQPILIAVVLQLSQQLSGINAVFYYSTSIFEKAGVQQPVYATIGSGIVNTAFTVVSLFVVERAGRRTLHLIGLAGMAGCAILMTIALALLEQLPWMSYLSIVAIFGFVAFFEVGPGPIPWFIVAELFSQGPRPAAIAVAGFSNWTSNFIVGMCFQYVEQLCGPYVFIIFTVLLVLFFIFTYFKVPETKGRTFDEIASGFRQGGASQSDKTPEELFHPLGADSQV

The term inhibition denotes the change of the read-out against control, counted positive when it falls. As for `CCN(CC)C(=O)C1CCCN(C(=O)Nc2cc(C(F)(F)F)cc(C(F)(F)F)c2)C1` (stereo not drawn), the values for the inhibition in assay [1], in assay [2] and in assay [3] were 0.66%, 0.55% and -2.05%, respectively.
Consider `CN1CCCN(Cc2cccc(-c3cccc(NC(=O)c4ccc(C#N)cc4)c3)c2)CC1`, for which the inhibition in assay [1] was 11%; in assay [2] it was 7.28%; in assay [3], 6.98%.
In the same order, the values of `O=C(NCc1cccc(F)c1)Nc1ccc(-c2ccc(-c3nc4cc(C(F)(F)F)ccc4[nH]3)cc2)cc1` are 0.8%, -0.45% and 1.77%.
In the same order, the values of `Cc1ccc(CON2C(N)=NC(N)=NC23CCCCC3)c2ccccc12` are 3.13%, 2.42% and 4.18%.
Regarding `Fc1ccc(Nc2ccnc3cc(-c4ccc(CN5CCOCC5)o4)ccc23)c(Cl)c1`, the results for the inhibition in assay [1], in assay [2] and in assay [3] were 9.15%, 8.02% and 7.49%, respectively.
As to `N=C(NCCc1ccccc1Cl)c1ccc2ccccc2c1`, the inhibition in assay [1] is -1.42%; in assay [2] it was -1.63%; in assay [3], -2.06%.
In the same order, the values of `COc1ccccc1Cc1c(C)nc2nc(N)nc(N)c2c1C` are 6.33%, 4.07% and 7.13%.
In the same order, the values of `CCCNCc1ccc(-c2ccc(CN(CCOC)C(=O)Cc3cccnc3)cc2)nc1` are 0.25%, 1.34% and 3.67%.
In the same order, the values of `CCOC(=O)c1nc(-c2ccc(-c3ccccc3)cc2)[nH]c1N` are 3.98%, 2.89% and 2.52%.
For the molecule `CC(C)(C)c1ccc(CN2CCCCC(NC(=O)c3cc(-c4cccc(Cl)c4)cs3)C2)cc1` (stereo not drawn), the inhibition in assay [1] was -0.16%; in assay [2], -0.87%; in assay [3], -6.21%.
`CC(C)Cc1ccc(N2CCN(CCCCNC(=O)c3ccc(NC(=O)c4ccc(Cl)c(Cl)c4)cc3)CC2)cc1`: the inhibition was found to be 1.28% in assay [1], 1.46% in assay [2] and 0.21% in assay [3].
For `Cc1[nH]c(C)c(-c2ccc(-c3ccc(OC(F)(F)F)cc3)cc2)c(=O)c1Cl`, the figures for the inhibition in assay [1], in assay [2] and in assay [3] were 4.71%, 3.77% and -2.04%, respectively.
In the case of `O=C(Nc1ccc(C(=O)OCC(c2ccccc2)c2ccccc2)cc1)N[C@@H](Cc1ccc(O)cc1)C(=O)NC1CCN(Cc2ccc(O)cc2)C1` (stereo partly drawn), the inhibition in assay [1] was -0.47%; in assay [2], -1.74%; in assay [3] it was -3.39%.
`Cc1noc(C)c1-c1cccc(CNCc2cccc(-c3ccc(-c4nc5cccc(C)c5[nH]4)s3)c2)c1`: the inhibition turned out to be 2.85% in assay [1], 2.47% in assay [2] and 2.66% in assay [3].
In the same order, the values of `COc1ccc(NC(=O)c2csc(-c3cc(NC(=O)c4ccnc(N5CCCC5)c4)ccc3C)c2)cc1N1CCN(C)CC1` are 1.89%, 2.56% and -1.28%.
In the same order, the values of `CCCN1CCc2c(sc3nc(SCC(=O)Nc4ccc(C)cc4)n(-c4ccc(C)cc4)c(=O)c23)C1` are 6.06%, 3.25% and 3.72%.
For the molecule `NCc1ccc(CNCc2cccc(-c3cccc(-c4nc5cc(F)ccc5[nH]4)c3)c2)cc1`, the inhibition in assay [1] amounted to 9.71%; in assay [2] it was 9.36%; in assay [3], 8.54%.
In the same order, the values of `COc1cccc(C(=O)NCc2nnc(S)n2-c2ccc(Cl)c(Cl)c2)c1` are -0.13%, 0.68% and -0.3%.
In the same order, the values of `CCCC(C)Nc1nc(C)cc(N[C@@H](CC(C)C)C(=O)NCCc2ccccc2)n1` (stereo partly drawn) are 7.28%, 6.41% and 8.06%.
In the same order, the values of `c1ccc(CN2CCC(NCc3cccc(-c4cncc5ccccc45)c3)CC2)cc1` are 9.44%, 7.7% and 8.64%.
As to `COc1cc(NC(=O)Nc2ccnc3ccccc23)cc(OC)c1`, the inhibition in assay [1] is 0.62%; in assay [2], -0.6%; in assay [3], 1.16%.
As for `N#Cc1ccc2c(c1)CN(CC[C@H]1CC[C@H](NC(=O)/C=C/c3c[nH]c4ccccc34)CC1)CC2`, the inhibition was 7.48% and 1.99% in assay [1]; 6.9% and 1.06% in assay [2]; 5.69% and -2.35% in assay [3].
For `CNC(=O)c1cc(S(=O)(=O)N2CCN(c3ccccn3)CC2)cs1`, the inhibition is 0.24% in assay [1], 0.78% in assay [2] and -2.48% in assay [3].
Take `CC(CN1CCN(C)CC1)C(=O)Nc1cccc(-c2ccc(-c3nc4ccccc4[nH]3)s2)c1` (stereo not drawn): the results for the inhibition in assay [1], in assay [2] and in assay [3] were -1.1%, -1.46% and -3.97%, respectively.
In the same order, the values of `Cn1cc(C(=O)Nc2cccc(-c3cccc(-c4nc5ccccc5[nH]4)c3)c2)n(C)c1=O` are 4.31%, 2.7% and 2.54%.
For `Cc1noc(C)c1S(=O)(=O)N(C)Cc1ccc(-c2ccc(Cl)cc2)o1`, the inhibition in assay [1] was 1.57%; in assay [2] it was 1.24%; in assay [3], -2.43%.
In the same order, the values of `CCc1cc(NC2CCN(C)CC2)nc(Nc2ccc(C)cc2)n1` are 7.94%, 4.93% and -1.22%.
`CS(=O)(=O)N(c1ccccc1)c1cc(C(=O)N[C@@H](Cc2ccccc2)[C@H](O)CNC2CCCCC2)cc(N2CCCC2=O)c1`: the inhibition in assay [1] was found to be 1.9%; in assay [2], 1.63%; in assay [3] it was 0.49%.
In the same order, the values of `O=C(Nc1ccc(N2CCN(c3ncccc3C(F)(F)F)CC2)nc1)c1cccs1` are 2.6%, 3.03% and 0.38%.
In the same order, the values of `CC1CN(c2ncc(-c3ccc(CNC4Cc5ccccc5C4)cc3)cn2)CC(C)N1` (stereo not drawn) are 2.69%, 2.64% and 0.64%.
As to `CCNc1cc(C(=O)N[C@@H](Cc2ccccc2)[C@H](O)CNCCC(C)c2ccccc2)cc(N2CCCC2=O)c1` (stereo partly drawn), the figures for the inhibition in assay [1], in assay [2] and in assay [3] were 4.77%, 5.96% and 1.33%, respectively.
Consider `Oc1ccc(CCNc2nc(N/N=C/c3ccc(Cl)cc3)nc(N3CCNCC3)n2)cc1`, for which the inhibition was -0.62% in assay [1], 1.75% in assay [2] and 0.33% in assay [3].
In the same order, the values of `COc1ccccc1N1CCN(CCCCNC(=O)c2ccc(NC(=O)c3ccc4ccccc4c3)cc2)CC1` are 0.49%, 1.01% and -0.43%.
In the same order, the values of `CN(c1ccc(NC(=O)Nc2cc(C(F)(F)F)ccc2F)cc1)c1ccnc(NCCN2CCCC2)n1` are 5.11%, 4.8% and 4.41%.
In the case of `Cc1cc(Br)cnc1CCCCNc1cc(=O)c2ccccc2[nH]1`, the values for the inhibition in assay [1], in assay [2] and in assay [3] were 4.59%, 6.14% and 4.81%, respectively.
In the same order, the values of `Cc1nc(C)c(CC(=O)Nc2cccc(-c3cccc(-c4nc5cc(C(F)(F)F)ccc5[nH]4)c3)c2)s1` are 2.61%, 2.61% and 1.2%.
